From PubChem BioAssay
Sampled rows, rich in hits. Any-hit rate of the full collection: about 3.1%.
HIF-2a block = inhibitors of HIF-2a; 786-0 RCC cells HIF-2a reporter, luciferase luminescence, overnight; inhibition, % at 18.8 µM; 360,000 tested, 0.72% active; AID 624352;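 active = inhibition of the luminescence signal of 40% or more relative to plate controls, in a single-dose primary screen at 18.75 µM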
KKLEB cytotox = counter-screen for CF NF-kB inhibitors: cytotoxicity. KKLEB CF airway cells viability, ATPlite luminescence, overnight; active compounds read low; cells stimulated with P. aeruginosa culture filtrate. 360,000 tested, 0.36% active. activity change (cytotoxicity), % at 5 µM;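 active = corrected activity change at or below -50% at 5 µM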
MITF TRPM1 inh = reduces MITF-dependent TRPM1 promoter luciferase signal. inhibition, % at 12.5 µM. 330,000 tested, 0.83% active. SK-MEL-5 TRPM1 promoter luciferase, 24 h;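 active = mean inhibition across replicates of 60% or more, whatever share of single replicates reaches that level; inconclusive = some that reach 60%, reason not given; inactive = mean inhibition across replicates below 60%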
Peg3 prom inh = reduces Peg3 promoter-driven luciferase expression in HeLa; HeLa PEG-Prom luciferase reporter, luminescence, overnight; inhibition, % at 20 µM; 360,000 tested, 1.7% active; AID 588405;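 active = inhibition of at least 50% at 20 µM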
CF NFkB inh = inhibitors of cystic fibrosis induced NF-kB | KKLEB NF-kB-GFP reporter, PAF-induced, GFP fluorescence overnight | inhibition, % at 5 µM | 360,000 tested, 0.86% active;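 active = at least 50% inhibition at 5 µM, scaled per plate between neutral and stimulator controls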;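 also: PAF is a Pseudomonas aeruginosa culture filtrate used as stimulus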
ABHD5-PLIN5 inh = blocks binding of human ABHD5 to perilipin-5; inhibition, % at 4 µM; 360,000 tested, 0.78% active; Split G. princeps luciferase complementation, luminescence, 4 h;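 active = inhibition above the mean inhibition across every tested compound plus 3 SD, cut at about 22% in these data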
ABHD5-PLIN5 conf = ABHD5-PLIN5 interaction inhibition, confirmed. shares compounds with ABHD5-PLIN5 inh. biochemical ABHD5-PLIN5 interaction, luminescence. inhibition, % at 4 µM. 2,200 tested, 67% active. AID 651612; in the data active = inhibition above about 23%
HNF4 counter = counter-screen for ABHD5-PLIN5 inhibitors: HNF4 split-luciferase. HNF4 dimerization, luminescence, biochemical. shares compounds with ABHD5-PLIN5 inh. inhibition, % at 4 µM. 2,200 tested, 77% active;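 active = mean inhibition across replicate wells exceeding the computed hit threshold, cut at about 13% in these data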;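 also: light from luciferase halves that rejoin when HNF4 fusion proteins dimerize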
Target sequence (P41235 whole entry, looked up, the tested form may be a part): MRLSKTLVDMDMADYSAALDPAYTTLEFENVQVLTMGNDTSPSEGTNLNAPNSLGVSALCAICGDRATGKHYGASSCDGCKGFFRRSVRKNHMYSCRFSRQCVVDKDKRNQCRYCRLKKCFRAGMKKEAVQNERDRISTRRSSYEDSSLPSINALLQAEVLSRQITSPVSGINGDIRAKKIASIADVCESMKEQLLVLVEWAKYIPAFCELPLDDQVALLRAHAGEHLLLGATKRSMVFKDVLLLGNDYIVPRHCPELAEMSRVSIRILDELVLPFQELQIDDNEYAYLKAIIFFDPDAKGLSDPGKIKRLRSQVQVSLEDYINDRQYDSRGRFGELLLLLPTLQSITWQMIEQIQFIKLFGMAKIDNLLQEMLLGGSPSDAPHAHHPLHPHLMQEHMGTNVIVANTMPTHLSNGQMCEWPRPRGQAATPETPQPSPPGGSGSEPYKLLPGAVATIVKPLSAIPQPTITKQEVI
Large screens that a line does not name were inactive (follow-up assays come after a bar, where shown); ! = a repeat was not active.

COc1cccc(C(=O)OCC(=O)c2c(N)n(C)c(=O)n(C)c2=O)c1	none
COCCCN=C1NN=C(c2cc(C)n(-c3ccccc3F)c2C)CS1	none
COc1ccc(C(=O)CSc2n[nH]c(=O)n2Cc2ccco2)cc1	none
NC(=NCCCCCCN=C(N)/N=C(\N)Nc1ccc(Cl)cc1)/N=C(\N)Nc1ccc(Cl)cc1	Peg3 prom inh 102!, ABHD5-PLIN5 inh 34! | ABHD5-PLIN5 conf 26 | HNF4 counter inactive
O=C(c1ccc(Cl)cc1)N1CCC(C(=O)N2CCCc3ccccc32)CC1	none
COC(=O)CSc1nc2[nH]ncc2c(=O)[nH]1	none
CC(=O)/C=C/c1ccc2ccccc2n1	Peg3 prom inh 103, ABHD5-PLIN5 inh 85 | ABHD5-PLIN5 conf 84 | HNF4 counter 91
O=c1[nH]c(Sc2ccc([N+](=O)[O-])cc2[N+](=O)[O-])nc2ccccc12	ABHD5-PLIN5 inh 41 | ABHD5-PLIN5 conf 41 | HNF4 counter 33
CN(C)S(=O)(=O)c1ccc(NC(=O)CN2CCCc3ccccc32)cc1	none
CCOC(=O)c1c[nH]c(=S)n(-c2ccccc2)c1=O	none
O=C(CCN1CCCC1Cc1ccccc1)c1ccc2c(c1)OCCO2 (stereo not given)	ABHD5-PLIN5 inh 28 | ABHD5-PLIN5 conf 25 | HNF4 counter 87
COc1ccc(/C=C/C(=O)CC(O)(c2ccccc2)C(F)(F)F)cc1 (stereo not given)	ABHD5-PLIN5 inh 41 | ABHD5-PLIN5 conf 72 | HNF4 counter 53
CCOC(=O)N1CCN(C(=O)C[C@@H]2C[C@@]3(C(=O)OCC)CCC=C3N(Cc3ccc(Cl)cc3Cl)C2=O)CC1	ABHD5-PLIN5 inh 26 (no result: KKLEB cytotox, MITF TRPM1 inh, Peg3 prom inh, CF NFkB inh) | ABHD5-PLIN5 conf 35 | HNF4 counter inactive
CCCn1c(N)c(C(=O)CN2CCN(S(=O)(=O)c3cccc(Cl)c3)CC2)c(=O)[nH]c1=O	none
O=c1[nH]sc2ccccc12	ABHD5-PLIN5 inh 65 | ABHD5-PLIN5 conf 66 | HNF4 counter 109
CC(c1ccc(F)cc1)n1cc(S(=O)(=O)N2CCCC2)ccc1=O (stereo not given)	none
CCN(CC)C(=O)Cn1cnc2sc(C(=O)N3CCN(c4ccc(F)cc4)CC3)c(C)c2c1=O	none
COc1ccc(C(CCN2CCOCC2)c2c(OC)cc(OC)c3c(-c4ccccc4)cc(=O)oc23)cc1 (stereo not given)	ABHD5-PLIN5 inh 25 | ABHD5-PLIN5 conf inactive | HNF4 counter inactive
Cn1c(=O)c([N+](=O)[O-])c(-n2ccnc2)c2ccccc21	MITF TRPM1 inh 89, Peg3 prom inh 55, ABHD5-PLIN5 inh 23 | ABHD5-PLIN5 conf inactive | HNF4 counter inactive
c1ccc2c(c1)nc1n2CCN1CCN1CCCC1	none
O=C1CC(c2ccco2)Cc2nc(N3CCc4ccccc4C3)ncc21 (stereo not given)	ABHD5-PLIN5 inh 27.5 | ABHD5-PLIN5 conf inactive | HNF4 counter 23.2
COc1ccc(C(C[N+](=O)[O-])c2c(C)cc3ccccn23)cc1 (stereo not given)	none
CCCCCNC(=O)C(C1CC1)n1c(=O)c(-c2ccco2)nc2ccccc21 (stereo not given)	ABHD5-PLIN5 inh 31 (no result: KKLEB cytotox, MITF TRPM1 inh, Peg3 prom inh, CF NFkB inh) | ABHD5-PLIN5 conf 61 | HNF4 counter 23
O=c1[nH]cnc2c1N=C(c1cccc([N+](=O)[O-])c1)CC(c1ccccc1)N2 (stereo not given)	ABHD5-PLIN5 inh 45 | ABHD5-PLIN5 conf inactive | HNF4 counter 26
NC(N)=N/N=C(\N=Nc1ccccc1)c1cccc2cccnc12	none
Cc1ccc(-c2ccc(CCC(=O)O)o2)cc1	ABHD5-PLIN5 inh 28.5 | ABHD5-PLIN5 conf inactive | HNF4 counter 43.9
COc1ccccc1NS(=O)(=O)c1cccc(C(=O)NCC(c2cccs2)N(C)C)c1 (stereo not given)	none
COc1ccccc1N1CCN(C(=O)Cn2ncc3c([nH]c4ccccc43)c2=O)CC1	none
CCn1c(SCC(=O)N/N=C/C=C/c2ccco2)nnc1-c1ccccc1	ABHD5-PLIN5 inh 31 | ABHD5-PLIN5 conf 24 | HNF4 counter 44
CCCCN(C)c1nc(-c2ccco2)c2c(c1C#N)CC(C)(C)OC2	ABHD5-PLIN5 inh 28 | ABHD5-PLIN5 conf 54 | HNF4 counter 79
O=C(O)c1cc(NC(=O)c2cccc(C(=O)Nc3cc(C(=O)O)cc(C(=O)O)c3)c2)cc(C(=O)O)c1	none
CCOC(=O)[C@]12CCC=C1N(Cc1ccc(Cl)cc1Cl)C(=O)[C@H](CC(=O)NCc1cccc(C(F)(F)F)c1)C2	ABHD5-PLIN5 inh 25 (no result: KKLEB cytotox, MITF TRPM1 inh, Peg3 prom inh, CF NFkB inh) | ABHD5-PLIN5 conf inactive | HNF4 counter inactive
Cc1ccc(C)c(N2N=C(C(=O)Nc3ccccc3N3CCCC3)CCC2=O)c1	none
COc1ccc(C(=O)/C=C/c2ccc(OCc3ccccc3)cc2)cc1CSCC(=O)O	none
COc1ccc(NC(=O)C(c2ccc(OC)cc2)n2c(=O)c(-c3ccco3)nc3ccccc32)cc1 (stereo not given)	ABHD5-PLIN5 inh 42.1 (no result: KKLEB cytotox, MITF TRPM1 inh, Peg3 prom inh, CF NFkB inh) | ABHD5-PLIN5 conf 38.5 | HNF4 counter inactive
O=C(NNc1c2ccccc2nc2ccccc12)c1ccccc1O	ABHD5-PLIN5 inh 26 | ABHD5-PLIN5 conf 25 | HNF4 counter 18
COc1ccc(CNC(=O)CSCc2cccc(Cl)c2)cc1	ABHD5-PLIN5 inh 68 | ABHD5-PLIN5 conf inactive | HNF4 counter inactive
CCOC(=O)C1=C(C)NC(=S)N(C=O)C1c1ccccc1 (stereo not given)	none
COc1ccc(C2(c3ccc(OC)cc3)NC(=O)NC2=O)cc1	none
CC1=NOC(=O)/C1=C/c1ccc(-c2ccc(Cl)cc2)o1	MITF TRPM1 inh 99, Peg3 prom inh 102, ABHD5-PLIN5 inh 33 | ABHD5-PLIN5 conf 99 | HNF4 counter 107
O=C(c1ccc(Cl)cc1)C(CN1CCCC1)c1ccccc1 (stereo not given)	KKLEB cytotox -60, MITF TRPM1 inh 77, Peg3 prom inh 76, CF NFkB inh 69, ABHD5-PLIN5 inh 48 | ABHD5-PLIN5 conf 53 | HNF4 counter 103
O=C(Nc1cccc(N2C(=O)C=CC2=O)c1)c1cccs1	MITF TRPM1 inh 73, Peg3 prom inh 92, ABHD5-PLIN5 inh 30 | ABHD5-PLIN5 conf 48 | HNF4 counter 96
N#C/C(=C\c1c(F)cccc1Cl)C(=O)NC1CC1	ABHD5-PLIN5 inh 23.3 | ABHD5-PLIN5 conf 30.4 | HNF4 counter 21.3
CCOc1ccc(S(=O)(=O)N2CCC(C(=O)NCC3CCCO3)CC2)cc1C (stereo not given)	none
N#CC(C#N)=NNc1ccc2cn[nH]c2c1	CF NFkB inh 79, ABHD5-PLIN5 inh 48 (no result: MITF TRPM1 inh) | ABHD5-PLIN5 conf 55 | HNF4 counter 58
CC1=NOC(=O)/C1=C\c1ccc(-c2cc(Cl)ccc2Cl)o1	MITF TRPM1 inh 99, Peg3 prom inh 101, CF NFkB inh 66, ABHD5-PLIN5 inh 39 | ABHD5-PLIN5 conf 85 | HNF4 counter 86
